# Screening results from PubChem BioAssay.
# Pol beta inh = blocks human DNA polymerase beta activity | Pol beta primer extension/strand displacement, fluorescence kinetic | Potency, µM (titrated, usually from 114 µM), without a hit: top-dose activity change, negative = inhibition, hits mostly inhibitors | P06746 | 340,000 tested, 1.3% active; further: potency means the concentration at half of the fitted maximal effect; on the % scale 0 is the no-effect control and ±100 the full control effect
#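 Pol beta (10 nM) was preincubated with compound for 15 min at room temperature. The reaction was then started with 50 nM substrate and read immediately and after a further 10 min at room temperature.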
# WRN helicase inh = inhibitors of human WRN helicase; Potency, µM (highest dose often 114 µM), for the others: top-dose activity change, negative = inhibition, actives largely listed as inhibitors; WRN helicase unwinding, fluorescent forked duplex, kinetic; 360,000 tested, 0.46% active; Q14191; further: potency means the concentration at half of the fitted maximal effect; on the % scale 0 is the no-effect control and ±100 the full control effect; nearly all actives have a fitted effect of over 55% in size
#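 WRN at 20 nM final was preincubated with compound for 15 min at room temperature; reaction started with 100 nM forked duplex oligonucleotide carrying fluorophore and quencher plus 2 mM ATP (final). Unwinding followed kinetically by red fluorescence (ex 525/em 598 nm).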
# Pol kappa inh-1 = inhibitors of human DNA polymerase kappa; Q9UBT6; purified Pol kappa, fluorescent DNA synthesis assay, 10 min; Potency, µM (top dose mostly 107 µM), without a hit: top-dose activity, negative = inhibition, usual class: inhibitors; 400,000 tested, 0.53% active; AID 588579; further: potency means the concentration at half of the fitted maximal effect; on the % scale 0 is the no-effect control and ±100 the full control effect
#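 50 nM final substrate added after 15 min RT preincubation of 10 nM Pol kappa with compound; fluorescence read at 0 and 10 min.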
# Pol eta inh-1 = DNA polymerase eta (human) inhibition | Potency, µM (titrated, usually from 114 µM), without a hit: at the top dose activity change, negative = inhibition, most hits filed as inhibitors | Q9Y253 | recombinant Pol eta, fluorescent DNA replication assay | AID 588591 | 390,000 tested, 1.2% active; further: potency means the concentration at half of the fitted maximal effect; on the % scale 0 is the no-effect control and ±100 the full control effect
#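 Fluorescent replication assay: 50 nM final substrate added after a 15 min room-temperature compound preincubation with 10 nM enzyme. Signal taken at 0 min and again at 10 min.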
# PI5P4K alpha inh = PI5P4K alpha (human) kinase inhibition; P48426; PI5P4Kalpha enzyme, ADP-Glo luminescence, 60 min; hits give low values; max response, %; 330,000 tested, 1.2% active; AID 652105; active means max response of -50% or lower; inconclusive means between -30% and -50%; inactive means -30% or higher; further: value at the top dose of about 77 µM; on the % scale 0 is the no-effect control and ±100 the full control effect
#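 PI5P4Kalpha ADP-Glo assay; 5 microM ATP final; 60 min RT reaction; HEPES pH 7.4/EGTA/CHAPS, 5% DMSO; controls lacking substrate or enzyme; luminescent end-point.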
# POLI inh = blocks human DNA polymerase iota activity; AID 588590; Q9UNA4; Potency, µM (top dose mostly 115 µM), for the others: at the top dose activity, negative = inhibition, hits mostly inhibitors; 390,000 tested, 1% active; Pol iota fluorescent replication assay, 10 min; further: potency means the concentration at half of the fitted maximal effect
# Target sequence (Q9UNA4 whole entry, looked up): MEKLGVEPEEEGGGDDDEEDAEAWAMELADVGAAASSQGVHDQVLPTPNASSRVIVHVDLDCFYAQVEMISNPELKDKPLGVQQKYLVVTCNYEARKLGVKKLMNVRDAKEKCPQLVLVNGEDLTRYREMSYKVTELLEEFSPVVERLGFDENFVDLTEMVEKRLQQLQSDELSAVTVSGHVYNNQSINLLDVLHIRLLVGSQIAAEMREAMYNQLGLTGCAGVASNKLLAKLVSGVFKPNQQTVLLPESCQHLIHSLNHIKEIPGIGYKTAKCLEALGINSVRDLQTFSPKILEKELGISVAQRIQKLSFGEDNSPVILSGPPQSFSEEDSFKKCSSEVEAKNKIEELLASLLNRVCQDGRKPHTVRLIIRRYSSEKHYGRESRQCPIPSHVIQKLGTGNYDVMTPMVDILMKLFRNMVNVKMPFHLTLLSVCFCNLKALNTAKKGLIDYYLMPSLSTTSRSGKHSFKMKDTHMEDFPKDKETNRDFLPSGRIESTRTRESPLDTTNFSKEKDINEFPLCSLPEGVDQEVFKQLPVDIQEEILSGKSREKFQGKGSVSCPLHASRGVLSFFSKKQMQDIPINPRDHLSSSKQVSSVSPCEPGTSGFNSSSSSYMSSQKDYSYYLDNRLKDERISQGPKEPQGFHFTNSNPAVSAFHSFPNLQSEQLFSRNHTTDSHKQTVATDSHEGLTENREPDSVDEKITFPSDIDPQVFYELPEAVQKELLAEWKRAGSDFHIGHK
#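 Fluorescent replication assay read twice, at 0 min and 10 min after adding 50 nM (final) substrate. Enzyme (10 nM) and compounds were first incubated 15 min at room temperature; enzyme-free buffer wells were negative controls.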
# GALK confirm = confirmation of human galactokinase (GALK) inhibitors; shares compounds with Pol eta inh-1; purified GALK, Kinase-Glo ATP depletion luminescence; Potency, µM (highest dose often 115 µM), for the others: at the highest dose activity, negative = inhibition, hits mostly inhibitors; 150 tested, 70% active
# GALK redox cs = redox cycling activity in phenol red-HRP assay; shares compounds with Pol eta inh-1; Phenol red-HRP H2O2 redox cycling, absorbance 600 nm; Potency, µM (highest dose often 115 µM), for inactives: at the top dose activity change, negative = H2O2 signal, hits mostly inhibitors; 150 tested, 40% active; AID 2035
# HEK293 tox = HEK-293 cytotoxicity, GALK inhibitor secondary; shares compounds with Pol eta inh-1; HEK-293 viability, ATP luminescence (CellTiter-Glo), 24/48 h; Potency, µM (highest dose often 46.1 µM), for inactives: at the top dose activity change, negative = cytotoxicity, most hits filed as inhibitors; 170 tested, 10% active; further: potency means the concentration at half of the fitted maximal effect; on the % scale 0 is the no-effect control and ±100 the full control effect
# Pol kappa inh-2 = Pol kappa (human) inhibition, cherry-pick confirmation; 920 tested, 76% active; purified Pol-kappa, fluorescent strand-displacement substrate; Potency, µM, actives largely listed as inhibitors; AID 720501; shares compounds with Pol eta inh-1; further: potency means the concentration at half of the fitted maximal effect
# Pol eta inh-2 = Pol eta (human) inhibition, cherry-pick confirmation | shares compounds with Pol eta inh-1 | Pol eta primer extension, TAMRA/BHQ fluorescence, 10 min | Potency, µM, most hits filed as inhibitors | 2,600 tested, 64% active; further: potency means the concentration at half of the fitted maximal effect
# The depositor's hits bear a star; ? = inconclusive; · = no result given; [ ] = another dose, or the depositor's remark. Rows were chosen to be rich in hits. Some 2.8% of all compounds tested hit in one or more screens of this group. Unless noted, the call rests on the fitted dose curve; in most records, active means well fitted curve in the direction sought with a large enough effect; inconclusive means small, poorly fitted or top-dose-only effect, or another doubt; inactive means no such curve, though single readings can be large; an effect the other way counts as inactive or inconclusive.
SMILES,Pol beta inh,WRN helicase inh,Pol kappa inh-1,Pol eta inh-1,PI5P4K alpha inh,POLI inh,Pol eta inh-2,others
Cc1ccc(C(=O)N/C(=C\c2ccc(C)o2)C(=O)O)cc1,?,-10%,?,32µM*,-3,-22%,?,
Cc1ccc(-n2nc3c(=O)n(CC(=O)NC(C)C)nc(C)c3c2C)cc1,3%,·,5%,3%,·,4%,·,
NC(=O)C(CC(=O)O)NC(=O)[C@@H]1CCOc2c(I)cc([N+](=O)[O-])cc2C(=O)N[C@@H](CO)C(=O)N[C@@H](Cc2ccc(O)cc2)C(=O)N1 (stereo not given in full),0%,-30%[57.1 µM],35µM*,20µM*,-1,?,30*,
CCc1ccc(-n2nc(CO)c(C(=O)NC(C)c3ccc(Cl)cc3)n2)cc1 (stereo not given),9%,·,7%,-15%,·,25%,·,
COc1ccc(C2=Nn3c(nnc3-c3ccccc3OC)SC2)cc1OCC1CC1,·,·,40µM*,-9%,·,-16%,·,Pol kappa inh-2=0.67*
COc1cc2c(NC3CCN(C)CC3)nc(N3CCCN(C)CC3)nc2cc1OCCCC(C)C,·,·,-13%,·,·,-7%,·,
O=C(O)Cc1ccc(NC(=O)c2ccc(NC(=O)c3ccco3)cc2)cc1,?,-6%[11.6 µM],?,25µM*,·,45µM*,43*,
CC(/C=N/n1c(-c2ccncc2)n[nH]c1=S)=C\c1ccco1,-15%,?,50µM*,?,?,20µM*,?,
O=C(CSc1nc2ccc(S(=O)(=O)N3CCOCC3)cc2[nH]1)N1CCOCC1,4%,-18%,-10%,10%,-27,-13%,?,Pol kappa inh-2=30*
Cc1[nH][nH]c(=O)c1C(c1ccc(-c2ccc(Cl)c(C(=O)O)c2)o1)c1c(C)[nH][nH]c1=O,-25%,?,50µM*,10µM*,-22,3.2µM*,60*,GALK confirm=?;GALK redox cs=4.7µM*;HEK293 tox=-7%;Pol kappa inh-2=24*
CC(=O)c1ccc(NC(=S)Nc2cccc3cnccc23)cc1,?,-3%,-14%,10%,-19,42%,·,GALK confirm=?;GALK redox cs=11µM*;HEK293 tox=2%
O=[N+]([O-])c1cc(-c2ccc(/C=N/n3cnnc3)o2)ccc1Cl,-1%,1%,-27%,-5%,2,-24%,·,
COC(=O)c1c(NC(=O)Cc2cccs2)sc2c1CCCC2,?,?,?,14µM*,?,45µM*,?,
Cn1c(=O)[nH]c(=O)c2c1nc(Br)n2CCCc1ccccc1,33%,·,·,·,·,·,·,
CCCSc1nc(-c2ccc(OC)cc2)cc(-c2ccccc2OC)c1C#N,-1%,·,-5%,-19%,·,4%,·,
CCOC(=O)/C(N=Nc1ccc(C(=O)O)cc1[N+](=O)[O-])=C(\C)O,-26%,8%,-14%,-9%,-18,?,·,
C/C(=N\NC(=O)c1cc(O)ccc1O)c1cccc(NC(=O)c2cccc(Cl)c2)c1,?,-20%[11.6 µM],79µM*,?,?,?,?,
